According to PubChem BioAssay (NCI):
About 83,000 compounds went through this panel and 20% of them were active in at least one assay; those are over-represented in the sample as a whole.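 Activity criterion: percent growth below 10, measured after cells in 96-well plates were exposed to a single compound concentration for 48 hours.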 Active and inactive are the calls of the source.

Assays:
Test in all cases: NCI-60 one-dose screen, 48 h (100 = growth as untreated, 0 = no growth, -100 = all killed)
Conditions in all cases: 10 µM unless noted
[1] = system: EKVX NSCLC
[2] = system: SN12C renal
[3] = system: UO-31 renal
[4] = system: TK-10 renal
[5] = system: CAKI-1 renal
[6] = system: A498 renal
[7] = system: CCRF-CEM leukemia
[8] = system: MOLT-4 leukemia
[9] = system: SR leukemia
[10] = system: ACHN renal

Measured: growth

NC(=O)CSc1nc(-c2ccc(F)cc2)cc(-c2ccco2)n1
inactive: [1] 95.8% | [2] 101% | [3] 75.2% | [4] 129% | [5] 85.7% | [6] 103% | [7] 107% | [8] 97.9% | [9] 94.5%

Cc1ccc(NCCNCC(O)CO)c2c(=O)c3ccccc3sc12 (stereo not drawn)
inactive: [1] 43.3% | [2] 19.7% | [5] 39.2% | [6] 43.2% | [7] 22.2%
active: [3] -24% | [10] -46.3% | [8] 9.37% | [9] -9.74%

CC1=CCC(OC(=O)C(C)(C)CCC(O)(C(=O)OC2(C(C)C)CCC3(C)OC3C2)C(C)C)(C(C)C)CC1 (stereo not drawn)
active: [1] -63% | [2] -43.8% | [3] -99.2% | [4] -99.2% | [10] -94.8% | [5] -100% | [7] -19.2% | [8] -30.3%
inactive: [9] 11.3%

O=C(c1nc2ccccc2[nH]1)C1C(c2cccc([N+](=O)[O-])c2)C2CC3CCCCC3N2[C@@]12C(=O)Nc1cc(Cl)ccc12 (stereo partly drawn)
active: [3] -19.5% | [8] 8.76% | [9] 6.09%
inactive: [1] 31.3% | [2] 33.2% | [4] 46.9% | [10] 21.2% | [5] 12.2% | [7] 25.5%

S=C1NC2(c3ccccc3)CCC(=S)N2c2ccccc21 (stereo not drawn)
inactive: [1] 100% | [2] 96.8% | [3] 86.2% | [4] 124% | [10] 108% | [5] 78.7% | [7] 101% | [8] 97.5% | [9] 92.9%

O=C1CCC(N2C(=O)c3cccc(NCCCCCCOc4ccc(Nc5nccc(Nc6ccccc6)n5)cc4)c3C2=O)C(=O)N1 (stereo not drawn)
inactive: [1] 77.3% | [2] 79% | [3] 77.8% | [4] 108% | [10] 74.8% | [5] 63.8% | [8] 55.2% | [9] 68.5%

CC/C(=C(\CC)c1ccc(OCC[N+](C)(C)C)cc1)c1ccc(OC)cc1
inactive: [1] 95.6% | [2] 51.1% | [3] 98.2% | [10] 98% | [5] 104% | [6] 53% | [7] 60.1% | [8] 65% | [9] 69.3%

COc1ccc(/C=C/C(=O)c2c(C)nc3ccccc3c2/C=C/c2ccccc2)c(OC)c1
inactive: [1] 76.9% | [2] 84.3% | [3] 61.4% | [4] 123% | [10] 79.5% | [5] 55.9% | [8] 48.6%

CCCN1CCN(c2ccc3nc(-c4ccc5nc(-c6cc(OC)ccc6OC)[nH]c5c4)[nH]c3c2)CC1
inactive: [1] 96.7% | [2] 99.2% | [3] 85.7% | [4] 118% | [10] 106% | [5] 106% | [8] 77%
active: [7] 3.98% | [9] -25.6%

COC(=O)c1c2c(c(C)[n+]([O-])c1C)C(=O)C=C(NCc1ccc(F)c(F)c1)C2=O
active: [1] -82.1% | [2] -93.7% | [3] -71.5% | [4] 3.98% | [10] -78.2% | [5] -10.6% | [7] 5.3% | [8] -26.5%
inactive: [9] 10.5%

Cc1ccc2nc(NC(=O)CSC(=S)N3CCN(c4ccccc4)CC3)sc2c1
inactive: [1] 109% | [2] 99% | [3] 88.2% | [4] 108% | [10] 100% | [6] 108% | [8] 111% | [9] 98.7%

COc1ccccc1C(=O)/C=C/c1ccccc1
inactive: [1] 97.8% | [2] 83.5% | [3] 73.4% | [10] 90.5% | [5] 90.4% | [6] 98.8% | [7] 46.3% | [8] 81.1% | [9] 43.1%

CCN1C(=O)N(c2ccccc2)C2NN=c3s/c(=C4\C(=O)N(C(C)C)c5ccccc54)c(=O)n3C21 (stereo not drawn)
inactive: [1] 55.9% | [2] 38.7% | [3] 55.6% | [4] 74.9% | [10] 37.1% | [5] 49.1% | [7] 15.1% | [8] 20.9% | [9] 14.6%

O=C1N=c2ccccc2=C1c1sc(=Nc2ccccc2)n(Nc2ccccc2)c1O
inactive: [1] 94.2% | [2] 106% | [3] 81.4% | [4] 138% | [10] 109% | [5] 37.2% | [7] 103% | [8] 99.3% | [9] 99.2%

CNCCNc1nc2ccccc2c2c(=O)c3cccc(C)c3sc12
inactive: [1] 46.4% | [2] 32.5% | [3] 29.6% | [4] 41.7% | [5] 17.9% | [7] 21%
active: [10] -29.9% | [8] -29.5% | [9] -29.9%

CC[C@@H](C)[C@H](NC(=O)Cn1cc(CNC(=O)[C@@H](NC(=O)OCc2ccccc2)C(C)C)nn1)C(=O)O
inactive: [1] 100% | [2] 97.1% | [3] 95.1% | [4] 112% | [5] 88.4% | [6] 98.9% | [7] 106% | [8] 109% | [9] 101%

Nc1ccc(C2c3ccccc3Oc3ccccc32)cc1
inactive: [1] 86.3% | [2] 98.5% | [3] 81.7% | [10] 97.6% | [5] 87.2% | [6] 124% | [7] 94.8% | [8] 83% | [9] 97.8%

CCCC(=O)CC(C)=O.CCCC(=O)CC(C)=O.[Cu]
inactive: [1] 106% | [2] 110% | [3] 102% | [10] 105% | [5] 103% | [6] 122% | [7] 107% | [8] 99.2% | [9] 85.6%

COc1cccc2cc(N(C)c3nc(C)nc4ccsc34)ccc12
inactive: [1] 60.2% | [2] 25.7% | [3] 30.5% | [4] 41.8% | [10] 18.9% | [5] 21.5%
active: [7] 4.65% | [8] 3.39% | [9] 2.36%

COc1ccc(CCN2C(=O)CCSC2=S)cc1
inactive: [1] 101% | [2] 46.4% | [3] 59.9% | [4] 39.1% | [10] 42.3% | [5] 44.8% | [8] 64.1% | [9] 18.1%

CCCCOCc1cc(CN2CCN(C)CC2)c(O)c2ncccc12
inactive: [1] 38.4% | [2] 62% | [3] 21.3% | [10] 27.9% | [5] 19.5% | [6] 70.1% | [7] 31.8% | [8] 60.6% | [9] 35.9%

CC(C)[C@H](NC(=O)Cn1cc(C(=O)O)nn1)C(=O)O
inactive: [1] 93.8% | [2] 95.7% | [3] 88.7% | [4] 115% | [5] 89.4% | [6] 90.6% | [7] 113% | [8] 96.7% | [9] 101%

CN1C(=O)N(C)C2Nn3c(s/c(=C\c4ccc(Cl)cc4Cl)c3=O)=NC21 (stereo not drawn)
inactive: [1] 65.1% | [2] 75.6% | [3] 62% | [4] 117% | [10] 56.6% | [5] 48.4% | [7] 49% | [8] 64.1% | [9] 35.9%

CCCCN1CCN(c2ccc3nc(-c4ccc5nc(-c6ccc(C(F)(F)F)cc6)[nH]c5c4)[nH]c3c2)CC1
active: [1] -72.4% | [2] -80.9% | [3] -82.8% | [4] -71.3% | [10] -99.5% | [5] -77.1% | [7] -32.6% | [8] -61% | [9] -46.8%

COc1cc(/C=C2\Oc3cc(OCCCN4CCCC4)ccc3C2=O)cc(OC)c1
active: [10] -45.4% | [7] -24.4% | [8] -22.9% | [9] -49.3%
inactive: [1] 77.1% | [2] 78.8% | [3] 53.4% | [4] 101% | [5] 58.6%

Oc1[nH]c2ccccc2c1N=Nc1nnc2n1N=C(c1ccccc1)CS2
inactive: [1] 87.7% | [2] 99.1% | [3] 100% | [4] 94% | [10] 94.8% | [5] 79.4% | [7] 96.6% | [8] 88% | [9] 77.3%

COC(=O)c1c2c(c(C)[n+]([O-])c1C)C(=O)C=C(NCc1ccccc1)C2=O
inactive: [4] 18.1%
active: [1] -54.9% | [2] -89.1% | [3] -13.6% | [10] -29.5% | [5] 3.56% | [7] 6.23% | [8] -36.2% | [9] 4.44%
